Experimental data from PubChem BioAssay (NCI).
Compounds without any hit were thinned out: in the full panel of roughly 79,000, 15% have a hit. The source made the active and inactive calls. Cut-off read from the data, not from the text of the source: active = growth inhibition above about 70%; inactive = the rest.

Columns and labels:
[1] = NCI Yeast Anticancer Drug Screen. Data for the wt2 strain (AID 169);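 note: 0% = growth of vehicle-treated yeast cultures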; details: S. cerevisiae wt2 strain growth inhibition, stronger effect = higher value
Method in brief: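 Treated yeast vs. vehicle-treated yeast: growth inhibition determined.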

[2] = NCI Yeast Anticancer Drug Screen. Data for the mlh1 strain (AID 171);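 note: 0% = growth of vehicle-treated control cultures of the same strain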; details: S. cerevisiae mlh1 strain growth inhibition, stronger effect = higher value
Method in brief: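 A yeast strain with a defined genetic lesion serves as the test organism. Cultures receive compound or vehicle, and growth is measured.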

[3] = NCI Yeast Anticancer Drug Screen. Data for the sgs1 strain (AID 173);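 note: 0% = growth of vehicle-only control cultures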; details: S. cerevisiae sgs1 mutant, stronger effect = higher value
Method in brief: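 A genetically defined yeast mutant is incubated with the test compound, and its growth is compared to that of the same strain given vehicle.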

[4] = NCI Yeast Anticancer Drug Screen. Data for the mlh1 rad18 strain (AID 175); details: S. cerevisiae mlh1 rad18 strain growth inhibition, stronger effect = higher value
Method in brief: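 Steps: expose repair-defective yeast to compound; measure growth; express inhibition against vehicle-treated controls.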

[5] = NCI Yeast Anticancer Drug Screen. Data for the rad52 strain (AID 147);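 note: 0% = growth of vehicle-treated control cultures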; details: S. cerevisiae rad52 mutant growth inhibition, stronger effect = higher value
Method in brief: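 Here a repair-compromised yeast strain receives each compound; its growth is then quantified and normalised to vehicle-only controls.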

[6] = NCI Yeast Anticancer Drug Screen. Data for the wt1 strain (AID 149);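 note: 0% = growth of vehicle-treated wt1 cultures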; details: S. cerevisiae wt1 strain (SPY 50644) growth inhibition, stronger effect = higher value
Method in brief: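 Compounds are added to wt1 yeast cultures. Growth is then measured. Inhibition is expressed relative to vehicle-treated controls.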

[7] = NCI Yeast Anticancer Drug Screen. Data for the rad50EPP+ strain (AID 151);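 note: 0% = growth of vehicle-treated control cultures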; details: S. cerevisiae rad50 mutant strain, stronger effect = higher value
Method in brief: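 Read-out is yeast growth inhibition relative to vehicle; cells used were the rad50EPP+ strain.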

[8] = NCI Yeast Anticancer Drug Screen. Data for the mgt1 strain (AID 153); details: S. cerevisiae mgt1 mutant growth inhibition, stronger effect = higher value
Method in brief: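 Measured: inhibition of mgt1 yeast growth by compound, normalized to vehicle-treated cultures.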

[9] = NCI Yeast Anticancer Drug Screen. Data for the rad50 strain (AID 155);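 note: 0% = growth of vehicle-only cultures of the same strain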; details: S. cerevisiae rad50 strain growth inhibition, stronger effect = higher value
Method in brief: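 Inhibition values express reduced yeast growth in compound-treated cultures relative to vehicle-treated controls.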

[10] = NCI Yeast Anticancer Drug Screen. Data for the mec2-1 strain (AID 157); details: S. cerevisiae mec2-1 strain, stronger effect = higher value
Method in brief: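 Using mec2-1 yeast: add compound, measure growth, express inhibition versus vehicle-treated cultures.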

[11] = NCI Yeast Anticancer Drug Screen. Data for the rad14 strain (AID 159);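 note: 0% = growth of vehicle-treated control cultures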; details: S. cerevisiae rad14 strain growth inhibition, stronger effect = higher value
Method in brief: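 A mutant yeast strain defective in DNA damage repair is treated with compound; inhibition of its growth is scored against untreated, vehicle-exposed cultures.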

[12] = NCI Yeast Anticancer Drug Screen. Data for the sgs1 mgt1 strain (AID 161);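 note: 0% = growth of cultures given vehicle only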; details: S. cerevisiae sgs1 mgt1 strain, stronger effect = higher value
Method in brief: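 This yeast growth screen uses a strain with defined DNA-repair lesions; compound-treated growth is compared with vehicle-treated growth.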

[13] = NCI Yeast Anticancer Drug Screen. Data for the CLN2oe strain (AID 163);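 note: 0% = growth of vehicle-only control cultures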; details: S. cerevisiae CLN2oe strain, stronger effect = higher value
Method in brief: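 Whole-cell yeast growth assay. A strain engineered for altered cell-cycle control received compound, and inhibition relative to vehicle-treated cultures was recorded.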

[14] = NCI Yeast Anticancer Drug Screen. Data for the cln2 rad14 strain (AID 165);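 note: 0% = growth equal to vehicle treated cultures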; details: S. cerevisiae cln2 rad14 strain, stronger effect = higher value
Method in brief: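 Yeast strain cln2 rad14, bearing defects in cell cycle control and DNA repair, serves as the test system; values reflect growth inhibition compared with vehicle.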

[15] = NCI Yeast Anticancer Drug Screen. Data for the bub3 strain (AID 167); details: S. cerevisiae bub3 mutant strain, stronger effect = higher value
Method in brief: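 Steps: expose the mutant yeast strain to compound; grow alongside vehicle-treated cultures; measure growth; express inhibition against the vehicle cultures.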

[16] = NCI Yeast Anticancer Drug Screen. Data for the rad18 strain (AID 177); details: S. cerevisiae rad18 mutant growth inhibition, stronger effect = higher value
Method in brief: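 Measured value is growth inhibition of a yeast strain bearing a DNA repair alteration, referenced to vehicle-treated cells.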

[17] = at 5.0 µM (retest, dose inferred, filed as 0.5)
[18] = at 50.0 µM (retest, dose inferred, filed as 5.0)

Measured: growth inhibition

CCCC/C([O-])=C1/C(=O)N(c2ccccc2)N=C1C.CCCC/C([O-])=C1/C(=O)N(c2ccccc2)N=C1C.[Cu+2]
inactive: [1]; at 1.2 µM 0% | [1]; at 3.7 µM 0% | [1]; at 11.0 µM -1% | [1]; at 33.0 µM -2% | [1]; at 100.0 µM -3% | [2]; at 1.2 µM 0% | [2]; at 3.7 µM -3% | [2]; at 11.0 µM -2% | [2]; at 33.0 µM -3% | [2]; at 100.0 µM -2% | [3]; at 1.2 µM 0% | [3]; at 3.7 µM -1% | [3]; at 11.0 µM -2% | [3]; at 33.0 µM -1% | [3]; at 100.0 µM -1% | [4]; [17] 6% | [4]; [18] 8% | [4]; at 50.0 µM -20.8%

COC(=O)/C=C(/CC(=O)OC)C(=O)OC
active: [12]; [17] 90% | [14]; at 50.0 µM 77.8%
inactive: [5]; at 1.2 µM 0% | [5]; at 3.7 µM -1% | [5]; at 11.0 µM -1% | [5]; at 33.0 µM -1% | [5]; at 100.0 µM -2% | [6]; at 1.2 µM -2% | [6]; at 3.7 µM 0% | [6]; at 11.0 µM -1% | [6]; at 33.0 µM -3% | [6]; at 100.0 µM -3% | [7]; at 1.2 µM 2% | [7]; at 3.7 µM -2% | [7]; at 11.0 µM -1% | [7]; at 33.0 µM -1% | [7]; at 100.0 µM -3% | [8]; at 1.2 µM -3% | [8]; at 3.7 µM 0% | [8]; at 11.0 µM 0% | [8]; at 33.0 µM 0% | [8]; at 100.0 µM -3% | [9]; at 1.2 µM 0% | [9]; at 3.7 µM -44% | [9]; [17] 59% | [9]; at 11.0 µM 4% | [9]; at 33.0 µM -4% | [9]; [18] 3% | [9]; at 50.0 µM 16.6% | [9]; at 100.0 µM -4% | [10]; at 1.2 µM -1% | [10]; at 3.7 µM -3% | [10]; [17] 12% | [10]; at 11.0 µM 1% | [10]; at 33.0 µM 0% | [10]; [18] 6% | [10]; at 50.0 µM 9.4% | [10]; at 100.0 µM -3% | [11]; at 1.2 µM 0% | [11]; at 3.7 µM 1% | [11]; at 11.0 µM 2% | [11]; at 33.0 µM 3% | [11]; at 100.0 µM -1% | [12]; [18] 15% | [12]; at 50.0 µM -8.4% | [13]; at 1.2 µM 0% | [13]; at 3.7 µM -4% | [13]; at 11.0 µM 0% | [13]; at 33.0 µM -2% | [13]; at 100.0 µM -2% | [14]; [17] 15% | [14]; [18] -1% | [15]; at 1.2 µM -4% | [15]; at 3.7 µM -3% | [15]; [17] 9% | [15]; at 11.0 µM -2% | [15]; at 33.0 µM -2% | [15]; [18] 15% | [15]; at 50.0 µM -15.2% | [15]; at 100.0 µM -1% | [1]; at 1.2 µM -3% | [1]; at 3.7 µM 8% | [1]; at 11.0 µM 0% | [1]; at 33.0 µM -1% | [1]; at 100.0 µM -1% | [2]; at 1.2 µM -2% | [2]; at 3.7 µM -1% | [2]; at 11.0 µM 0% | [2]; at 33.0 µM 0% | [2]; at 100.0 µM -2% | [3]; at 1.2 µM 0% | [3]; at 3.7 µM 1% | [3]; at 11.0 µM 3% | [3]; at 33.0 µM 2% | [3]; at 100.0 µM 3% | [4]; [17] 33% | [4]; [18] 1% | [4]; at 50.0 µM 10.8%

COc1oc(C(=O)NC2CCCCC2)c(-c2ccc(Cl)cc2)c1S(=O)(=O)c1ccccc1
inactive: [5]; at 1.2 µM -5% | [5]; at 3.7 µM 7% | [5]; at 11.0 µM 56% | [6]; at 1.2 µM -19% | [6]; at 3.7 µM -5% | [6]; at 11.0 µM 68% | [7]; at 1.2 µM -22% | [7]; at 3.7 µM -19% | [7]; at 11.0 µM -18% | [7]; at 33.0 µM -5% | [7]; at 100.0 µM -11% | [8]; at 1.2 µM -21% | [8]; at 3.7 µM -17% | [8]; at 11.0 µM 60% | [9]; at 1.2 µM -29% | [9]; at 3.7 µM -2% | [9]; [17] 64% | [9]; at 11.0 µM 48% | [10]; at 1.2 µM 1% | [10]; at 3.7 µM 3% | [10]; [17] 22% | [11]; at 1.2 µM -22% | [11]; at 3.7 µM -17% | [11]; at 11.0 µM 23% | [12]; [17] -10% | [13]; at 1.2 µM -1% | [13]; at 3.7 µM 0% | [13]; at 11.0 µM 30% | [14]; [17] 15% | [15]; at 1.2 µM -18% | [15]; at 3.7 µM -25% | [15]; [17] 8% | [15]; at 11.0 µM 47% | [1]; at 1.2 µM -1% | [1]; at 3.7 µM 22% | [2]; at 1.2 µM -20% | [2]; at 3.7 µM -7% | [2]; at 11.0 µM 41% | [3]; at 1.2 µM -4% | [3]; at 3.7 µM -1% | [3]; at 11.0 µM 52% | [4]; [17] 16% | [4]; at 50.0 µM 45.4% | [16]; at 1.2 µM -6% | [16]; at 3.7 µM -1% | [16]; at 11.0 µM 46%
active: [5]; at 33.0 µM 87% | [5]; at 100.0 µM 84% | [6]; at 33.0 µM 91% | [6]; at 100.0 µM 87% | [8]; at 33.0 µM 89% | [8]; at 100.0 µM 86% | [9]; at 33.0 µM 83% | [9]; [18] 92% | [9]; at 50.0 µM 75.1% | [9]; at 100.0 µM 78% | [10]; at 11.0 µM 70% | [10]; at 33.0 µM 92% | [10]; [18] 91% | [10]; at 50.0 µM 78.8% | [10]; at 100.0 µM 88% | [11]; at 33.0 µM 82% | [11]; at 100.0 µM 74% | [12]; [18] 88% | [12]; at 50.0 µM 78.2% | [13]; at 33.0 µM 91% | [13]; at 100.0 µM 83% | [14]; [18] 87% | [14]; at 50.0 µM 76.9% | [15]; at 33.0 µM 90% | [15]; [18] 88% | [15]; at 50.0 µM 72.5% | [15]; at 100.0 µM 84% | [1]; at 11.0 µM 89% | [1]; at 33.0 µM 91% | [1]; at 100.0 µM 82% | [2]; at 33.0 µM 84% | [2]; at 100.0 µM 81% | [3]; at 33.0 µM 89% | [3]; at 100.0 µM 84% | [4]; [18] 84% | [16]; at 33.0 µM 85% | [16]; at 100.0 µM 80%
